# Bioassay records as filed in PubChem.
# This is a sample that favours compounds with a hit; in the whole collection about 13% have one here.
# USP8 block: inhibitors of human USP8 deubiquitinase. purified USP8, Ub-rhodamine cleavage fluorescence, 30 min. inhibition, % at 20 µM. 4.2% of 47,000 active
# USP10 inh: inhibitors of human USP10 deubiquitinase; purified USP10, Ub-rhodamine fluorescence, 60 min; inhibition, % at 20 µM; 1.1% of 47,000 active; AID 1645856, 2021
# USP17 inh: inhibitors of human USP17 deubiquitinase; Ubiquitin carboxyl-terminal hydrolase 17-like protein 5 (Homo sapiens), A8MUK1; purified USP17, Ub-rhodamine cleavage fluorescence, 3 h; inhibition, % at 50 µM; 6.5% of 47,000 active
# Target sequence (A8MUK1 whole entry, looked up): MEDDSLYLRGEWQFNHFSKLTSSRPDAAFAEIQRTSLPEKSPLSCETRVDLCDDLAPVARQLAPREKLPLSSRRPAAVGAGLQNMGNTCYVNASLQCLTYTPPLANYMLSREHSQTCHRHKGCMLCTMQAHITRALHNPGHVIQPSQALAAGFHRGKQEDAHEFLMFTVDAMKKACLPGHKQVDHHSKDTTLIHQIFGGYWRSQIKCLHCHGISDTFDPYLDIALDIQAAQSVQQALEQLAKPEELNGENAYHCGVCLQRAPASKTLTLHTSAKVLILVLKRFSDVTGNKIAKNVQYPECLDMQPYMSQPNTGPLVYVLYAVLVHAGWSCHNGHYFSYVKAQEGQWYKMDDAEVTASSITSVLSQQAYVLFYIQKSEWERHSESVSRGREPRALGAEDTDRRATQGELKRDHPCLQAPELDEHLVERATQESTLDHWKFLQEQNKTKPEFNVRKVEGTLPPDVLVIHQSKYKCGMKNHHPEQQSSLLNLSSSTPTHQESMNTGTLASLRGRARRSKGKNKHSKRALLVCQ
# USP28 block: inhibitors of human USP28 deubiquitinase | Ubiquitin carboxyl-terminal hydrolase 28 (Homo sapiens), Q96RU2 | purified USP28, Ub-rhodamine cleavage fluorescence, 30 min | inhibition, % at 25 µM | 3% of 47,000 active | AID 1645857, 2021
# USP30 inh: inhibitors of human USP30 deubiquitinase; AID 1645860, 2021; Ubiquitin carboxyl-terminal hydrolase 30 (Homo sapiens), Q70CQ3; inhibition, % at 25 µM; purified USP30, Ub-rhodamine cleavage fluorescence; 5.3% of 47,000 active
# * marks the source's active call; other numbers are inactive results; i = inactive; . = not tested or not shown. Rule as the data show it: active = inhibition above about 30%; inactive = the rest.
SMILES,USP8 block,USP10 inh,USP17 inh,USP28 block,USP30 inh
CCOC(=O)c1cnc(Nc2ccc(F)c(Cl)c2)c2ccccc12,20.7,-0.3,44.2*,7.5,17.9
COc1cc(CC(=O)N2CCc3cc(-c4ccno4)ccc32)cc(OC)c1,-29.7,-1.2,-28.6,-28.3,-146.6
Cc1ccn(-c2ccc(NC(=O)c3ccccc3Sc3ccccc3C#N)cc2)n1,11.6,6.6,50.5*,38.3*,34.9*
O=C(NCc1nc(-c2ccc3c(c2)[nH]c(=O)n3C2CCCC2)no1)c1ccccc1,49.5*,-3.7,58.2*,0.0,-55.0
CCOc1ccc(-c2nnn(CC(=O)N3CCCCC3)n2)cc1,10.7,-0.1,13.0,19.5,19.9
O=S(=O)(Nc1ccc(Oc2ccccc2)cc1)c1ccccc1F,4.0,22.4,34.4*,31.7*,40.7*
CN1CC(=O)N(C2CCNC2)Cc2c(NC3Cc4ccccc4C3)ncnc21 (stereo unspecified),11.6,-3.5,49.9*,19.7,11.5
O=C(NCc1cnn2ccccc12)c1ccc(Cn2ccnc2)cc1,2.3,-0.4,3.8,8.6,4.8
O=C(c1n[nH]c2c1CCCC2)N1CCCC(c2ccncn2)C1 (stereo unspecified),-0.1,2.2,-1.5,-1.1,-2.6
COc1ccc(NC(=O)CSc2cn[nH]n2)cc1,19.7,2.2,2.2,-1.9,0.9
c1cncc(-c2nc(Nc3ccc4c(c3)OCCCO4)c3ccccc3n2)c1,0.9,-5.3,40.1*,6.1,-13.6
CC(C)c1cc(C(=O)N2C[C@@H]3OCC(=O)N(CCc4ccccc4)[C@H]3C2)n(C)n1,-4.9,-1.5,-2.8,-2.3,2.3
COc1ccc(N(C)C(=O)c2cc3c(=O)n(C)c4ccccc4n3n2)cc1,82.2*,-5.3,29.0,3.1,-38.3
O=c1c(Nc2cccc(F)c2)nc2ccncc2n1Cc1ccccc1,-5.0,-2.1,66.6*,-3.0,24.1
COc1ccccc1CN(C(=O)c1ccco1)C(C(=O)NC1CCCCC1)c1ccc(OC)c(OC)c1 (stereo unspecified),-104.9,-13.9,.,-7.6,-49.9
COc1cc(O)cc2c1C(=O)OC(C)CCCCCCC2 (stereo unspecified),9.4,38.0*,39.8*,23.8,37.5*
COc1ccccc1CCNC(=O)c1cccc(N2C(=O)CCS2(=O)=O)c1,23.0,-0.8,4.5,20.4,13.3
Cc1nnc2ccc(C(=O)NC3CCN(Cc4ccccc4)CC3)cn12,-11.7,-2.1,-22.9,-19.9,-39.1
CCN(c1ccccc1)S(=O)(=O)c1nnc(NC(=O)COc2ccc(Cl)cc2)s1,38.6*,-0.2,-19.4,-75.0,-335.9
Cn1ncc2c1C(COCC1CC1)CN(C(=O)c1ccncn1)C2 (stereo unspecified),-260.2,-4.0,-37.0,-11.9,-43.3
O=C1CCSc2ccccc2N1Cc1ccc([N+](=O)[O-])cc1,-105.6,5.4,0.9,29.2,33.4*
COc1cccc(OC)c1C(=O)Nc1cccc(-c2ccc(N3CCCC3)nn2)c1,5.2,2.3,36.2*,10.0,5.2
COc1cccc(-c2nc(Cn3cccc(-c4nc(C)no4)c3=O)no2)c1,-19.2,-4.4,5.3,2.6,15.3
O=C(NC1CC1)c1ccc2c(=O)n3c(nc2c1)CCCC3,2.1,0.1,0.2,.,.
CCOc1ccccc1-n1cc(C(=O)c2cc(F)ccc2O)cc(C#N)c1=O,-48.8,-4.3,-7.9,3.7,-7.6
SMILES,USP8 block,USP10 inh,USP17 inh,USP28 block,USP30 inh
Fc1ccc(OCc2nc(-c3cccc(-c4ccn[nH]4)c3)no2)cc1,33.0*,17.0,80.0*,52.4*,38.5*
CCn1c(=O)c2nscc2n(CC(=O)NCc2ccccc2)c1=O,15.6,-13.6,-9.7,-21.8,-33.5
NS(=O)(=O)c1ccc(CCNC(=O)c2cc(-c3ccc4c(c3)OCO4)nc3ccccc23)cc1,31.1*,16.3,-18.2,13.8,-32.4
Cc1ccc(CCNC(=O)c2cc(Nc3ccccc3)nc3ccccc23)cc1,-10.7,1.4,9.4,-9.3,-35.3
Cn1cc(C2CCCN2CC(=O)Nc2ccnn2C2CCCC2)cn1 (stereo unspecified),-11.8,-6.7,-7.6,-12.1,-86.2
Cc1cc(C2CC(=O)Nc3c2c(C)nn3-c2nc3ccccc3[nH]2)c(C)s1 (stereo unspecified),30.4*,3.1,50.6*,-8.8,-10.4
O=c1[nH]c(C2CCN(S(=O)(=O)c3ccc(S(=O)(=O)N4CCOCC4)cc3)CC2)nc2c1nnn2Cc1ccc(F)cc1,89.5*,45.3*,28.3,8.1,2.1
O=S(=O)(Nc1cc(-c2ccncc2)no1)c1ccc(F)cc1F,-70.3,4.3,.,-5.7,-2.3
CN1C(=O)COc2ccccc2CCCC[C@@H]2[C@H]1CCCN2S(=O)(=O)N1CCOCC1,7.7,-4.5,3.0,16.5,30.6*
CC1(C)C(=O)Nc2ccccc2N1C(=O)COc1ccc(-c2nnco2)cc1,6.0,0.1,3.8,-1.0,8.8
COc1cccc(NC(=O)c2nc3c(s2)CCNCC3)c1,-13.8,-4.9,8.2,17.9,17.8
COc1ccc(CC(=O)Nc2ccccc2-c2nc3ccccc3[nH]2)cc1OC,1.7,16.2,76.1*,21.0,50.1*
O=S(=O)(Cc1ccc(Cl)cc1)N1CCCC1c1nnc2n1CCNCC2 (stereo unspecified),-1.4,-4.7,4.4,-0.2,3.0
Cc1ccc(NC(=O)Cn2c(=O)n(CCC(=O)NCCc3ccccc3)c(=O)c3ccccc32)cc1C,23.1,31.8*,11.2,0.0,13.4
O=C(CCn1c(=O)c2ccccc2n(CC(=O)OCc2ccccc2)c1=O)NCc1ccc2c(c1)OCO2,26.3,47.8*,28.3,8.9,26.2
c1cc(-c2noc(-c3ccoc3)n2)cc(-c2ccn[nH]2)c1,-13.1,-8.7,-0.3,-20.3,-68.3
Cc1cnc(C2COCCN2C(=O)c2ccc3c(c2)OCO3)[nH]1 (stereo unspecified),15.4,3.2,18.3,4.1,16.4
COc1ccc(-c2noc(CN3CCN(C(=O)c4ccccc4)CC3)n2)cc1OC,17.6,-0.4,8.8,0.4,5.6
Cc1ccc(S(=O)(=O)N[C@H](C(=O)N2CCC(C(=O)N[C@H](Cc3c[nH]c4ccccc34)C(=O)O)CC2)C(C)C)cc1,5.0,-2.1,-9.5,-6.1,-71.8
CC1CCN(c2nc(F)c3c(c2F)S(=O)(=O)CCN3Cc2ccccc2)CC1,92.0*,-1.2,47.6*,6.2,-9.9
O=C(c1ccc(F)cc1)N1CC[C@@H]2CN(C(=O)c3ccccc3)[C@@H]2C1,11.6,-0.1,11.0,5.9,15.4
Cc1cccc(CNC(=O)c2cnc3c(C)cccn3c2=O)c1,-0.7,0.1,-2.8,-34.8,-4.9
O=C(Nc1oc2ccccc2c(=O)c1-c1ccc2c(c1)OCO2)C1CCCCC1,15.0,4.2,83.1*,4.9,26.4
CC(NC(=O)c1cc2c(=O)n(C)ccc2n1C)c1ccccc1 (stereo unspecified),45.1*,3.1,21.9,7.5,1.4
